From PubChem
LRH-1 inv ag: NR5A2 inverse agonism in reporter assay; HEK293T StAR-luciferase reporter, LRH-1 transfected, 24 h; inhibition, % at 3.6 µM; actives 0.13% (n = 360,000);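 active = inhibition above the mean inhibition of all tested compounds plus 3 SD, cut at about 73% in these data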;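 also: 0% = DMSO wells and 100% = reporter-only cells lacking LRH-1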
NCOA2 inhibitor: human SRC2 (NCOA2) inhibition; Q15596; HEK293 GAL4-SRC2 luciferase reporter, luminescence; inhibition, % at 9 µM; actives 0.17% (n = 370,000);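 active = inhibition above the mean inhibition of all tested compounds plus 3 SD, set per campaign, cut at about 52% in these data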;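 also: 0% = DMSO treated cells and 100% = cells given Gossypol at 36 µM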
Gli-Sufu block: Gli-Sufu pathway antagonism; Sufu-KO-LIGHT fibroblasts, Gli luciferase reporter luminescence; inhibition, % at 5 µM; actives 0.74% (n = 340,000);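 active = inhibition above about 55%, limit read from the data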;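 also: 0% = DMSO-treated cells and 100% = wells with medium but no cells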
NCOA1 inh: inhibits human SRC1 coactivator; Q15788; HEK293 GAL4-SRC1 luciferase reporter, luminescence; inhibition, % at 3.6 µM; actives 0.12% (n = 360,000);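 active = inhibition above the campaign mean plus 3 SD, with each screening campaign given its own cutoff, cut at about 60% in these data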;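 also: 0% = DMSO treated cells and 100% = gossypol at 36 µM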
Target sequence (Q15788 whole entry, looked up, the tested form may be a part): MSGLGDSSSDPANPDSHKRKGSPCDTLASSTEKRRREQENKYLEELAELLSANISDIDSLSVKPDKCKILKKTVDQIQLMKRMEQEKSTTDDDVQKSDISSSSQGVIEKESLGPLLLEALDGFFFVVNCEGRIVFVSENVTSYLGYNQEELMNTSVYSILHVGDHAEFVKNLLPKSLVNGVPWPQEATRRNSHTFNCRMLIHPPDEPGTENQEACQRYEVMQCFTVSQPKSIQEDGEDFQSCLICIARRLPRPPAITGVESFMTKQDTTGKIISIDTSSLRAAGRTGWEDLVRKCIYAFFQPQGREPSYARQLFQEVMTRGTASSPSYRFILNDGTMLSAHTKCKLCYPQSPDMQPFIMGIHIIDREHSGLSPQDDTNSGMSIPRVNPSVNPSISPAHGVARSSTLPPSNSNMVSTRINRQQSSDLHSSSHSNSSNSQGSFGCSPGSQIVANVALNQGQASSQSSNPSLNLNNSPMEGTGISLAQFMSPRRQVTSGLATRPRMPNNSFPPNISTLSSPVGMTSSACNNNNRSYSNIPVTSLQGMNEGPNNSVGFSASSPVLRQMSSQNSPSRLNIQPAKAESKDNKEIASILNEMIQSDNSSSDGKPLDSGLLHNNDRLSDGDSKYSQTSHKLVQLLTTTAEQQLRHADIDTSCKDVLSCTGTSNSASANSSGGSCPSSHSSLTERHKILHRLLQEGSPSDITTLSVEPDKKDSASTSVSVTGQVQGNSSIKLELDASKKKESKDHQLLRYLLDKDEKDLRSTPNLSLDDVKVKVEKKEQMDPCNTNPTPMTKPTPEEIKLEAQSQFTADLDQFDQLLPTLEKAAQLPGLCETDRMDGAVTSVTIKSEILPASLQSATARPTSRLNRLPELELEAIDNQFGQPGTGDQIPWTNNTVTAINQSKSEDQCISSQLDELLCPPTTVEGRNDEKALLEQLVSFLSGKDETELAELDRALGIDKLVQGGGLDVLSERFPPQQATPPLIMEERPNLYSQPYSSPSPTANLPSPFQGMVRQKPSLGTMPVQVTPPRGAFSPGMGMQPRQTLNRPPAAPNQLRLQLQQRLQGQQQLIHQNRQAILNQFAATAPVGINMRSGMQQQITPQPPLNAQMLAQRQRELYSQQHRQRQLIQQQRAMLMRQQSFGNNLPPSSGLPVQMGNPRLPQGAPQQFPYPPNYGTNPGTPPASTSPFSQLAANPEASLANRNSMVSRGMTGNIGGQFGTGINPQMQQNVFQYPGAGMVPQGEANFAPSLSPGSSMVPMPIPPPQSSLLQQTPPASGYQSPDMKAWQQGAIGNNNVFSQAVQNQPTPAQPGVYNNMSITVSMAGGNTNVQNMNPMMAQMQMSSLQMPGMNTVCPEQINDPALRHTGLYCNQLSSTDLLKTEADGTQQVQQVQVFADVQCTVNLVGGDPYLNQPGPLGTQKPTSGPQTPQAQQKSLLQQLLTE
SRC3 inh: inhibitors of human steroid receptor coactivator 3 (SRC3) | AID 588352 | actives 0.17% (n = 360,000) | HEK293 GAL4-SRC3 luciferase reporter, luminescence | inhibition, % at 3.6 µM | Q9Y6Q9;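 active = inhibition above a per-campaign cutoff, the mean of all compounds plus 3 SD, cut at about 60% in these data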;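 also: 0% = DMSO-treated cells and 100% = gossypol-treated cells at 36 µM; higher means less SRC3-driven luciferase light from the GAL4 reporter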
Gli-Sufu confirm: Gli-SUFU antagonism confirmation, single concentration. shares compounds with Gli-Sufu block. Sufu-KO-LIGHT cells, Gli luciferase reporter, luminescence. inhibition, % at 5 µM. actives 40% (n = 2,500);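 active = mean inhibition at 5 µM reaching about 45%, limit read from the data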;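 also: plate controls were DMSO-treated cells for no effect and wells lacking cells for full effect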
SufuKO cytotox: cytotoxic in Gli-SUFU antagonist counter-screen. shares compounds with Gli-Sufu block. Sufu-KO-LIGHT cells cytotoxicity, ATP luminescence. cytotoxicity, % at 5 µM. actives 32% (n = 2,500);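 active = mean cytotoxicity at 5 µM above about 25%, limit read from the data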;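 also: cells exposed to compound overnight for roughly 16 to 18 hours; plate controls were DMSO wells with cells for no effect and medium without cells for full effect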
Wnt3a counter: counter-screen for Gli-SUFU antagonists: Wnt3a reporter inhibition; shares compounds with Gli-Sufu block; Wnt-LIGHT cells, Wnt3a-driven luciferase reporter, luminescence; inhibition, % at 6.25 µM; actives 20% (n = 2,500);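 active = mean inhibition above about 25%, limit read from the data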
Starred values were filed as active, the others as inactive; · = no result given. Hits are enriched below; roughly 0.83% of the tested compounds scored in any of these assays.

SMILES	LRH-1 inv ag	NCOA2 inhibitor	Gli-Sufu block	NCOA1 inh	SRC3 inh	Gli-Sufu confirm	SufuKO cytotox	Wnt3a counter
Cc1cc(/C=C2\C(=O)NC(=O)N(C)C2=O)c(C)n1-c1ccc2c(c1)OCO2	9	-16	69*	-18	10	23	-1	-20
COc1ccccc1CN1CCN(C(=O)COc2cccc(C)c2)CC1	-4	-3	94*	-14	-8	10	27*	-37
CC(NCc1cccc(Cl)c1Cl)C(O)c1ccccc1 (centres undefined)	15	-10	97*	-2	6	17	1	-3
Cc1ccc(-c2cc(-c3ccc(C)cc3)[n+](C)o2)cc1	66	-6	83*	49	54	86*	30*	36*
CCCCCc1nc2c(c(=O)c3ccccc3n2C)c(=O)n1C1CCCCCC1	-6	-14	52	9	-2	36	24	-7
CC[C@@H]1C[C@H]2CC[C@H](O2)[C@H](C)C(=O)O[C@@H](C)C[C@@H]2CC[C@@H](O2)[C@@H](C)C(=O)O[C@H](C)C[C@H]2CC[C@H](O2)[C@H](C)C(=O)O[C@@H](C)C[C@@H]2CC[C@@H](O2)[C@@H](C)C(=O)O1	·	-9	·	·	·	·	·	·
Oc1ccc2c3c1O[C@H]1c4[nH]c5c(c4CC4(O)C(C2)N(CC2CC2)CCC314)CC1(O)[C@H]2Cc3ccc(O)c4c3[C@@]1(CCN2CC1CC1)C5O4 (some centres undefined)	·	4	·	·	·	·	·	·
CCCCCc1nc2ccccc2c(=O)n1-c1ccccc1[N+](=O)[O-]	4	18	2	-2	14	·	·	·
C[C@@H]1CNCCN1c1ccc(N2CC[C@H](O)C2)c(C#N)c1	·	9	·	·	·	·	·	·
CC(C)(C)NC(=O)CN1C(=O)[C@@H](Cc2c[nH]c3ccccc23)N=C(c2ccccc2)c2ccccc21	·	5	·	·	·	·	·	·
CCOP(=O)(Cc1cc(C(C)=O)c(C)o1)OCC	-3	-7	68*	2	7	11	5	-6
N#CCCn1cc(C(=O)Nc2ccc(F)cc2)c(-c2ccccc2)n1	1	-1	51	-19	-18	31	2	2
Cc1cccc(N2C(=O)NC(=O)/C(=C\c3cc(C)n(-c4sc5c(c4C#N)CCCC5)c3C)C2=O)c1C	-10	17	58*	3	-12	50*	34*	-31
CC(C)C(NC(=O)C(C(C)C)N(C)C)C(=O)N(C)C(C(=O)N1CCCC1C(=O)N1CCCC1C(=O)NCc1ccccc1)C(C)C (centres undefined)	27	16	51	-7	19	57*	52*	14
c1ccc(Cn2nnnc2C2CN=C(c3ccccc3)c3ccccc3N2)cc1 (centres undefined)	·	8	·	·	·	·	·	·
CC1CCCC(C2(O)C(=O)Nc3ccccc32)C1=O (centres undefined)	5	-1	96*	-6	9	31	15	10
COc1cc(C2c3cc4c(cc3CC3COC(=O)C32)OCO4)cc(OC)c1O (centres undefined)	13	-1	48	1	24	·	·	·
C[C@H](NC(=O)OCc1ccccc1)[P+](=O)O	·	-1	·	·	·	·	·	·
O=C1C2CC=CCC2C(=O)N1SC(Cl)(Cl)Cl (centres undefined)	·	-8	·	·	·	·	·	·
N#CC(C#N)=Cc1ccc(O)c(O)c1	-11	-30	-10	5	5	·	·	·
CC(c1ccccc1)n1cc(C(=O)NC2CCCC2)nn1 (centres undefined)	·	-18	·	·	·	·	·	·
O=C(CCn1nc(-c2ccc(Cl)cc2)ccc1=O)N1CCC2(CC1)OCCO2	23	20	5	0	2	·	·	·
COc1ccc(O)c2c(=O)c3c(OC)cc4c(c3oc12)C1C=COC1O4 (centres undefined)	13	-13	60*	-5	7	69*	37*	20
COC(=O)C1=C(c2cc3ccccc3o2)C[C@@H]2CC[C@H]1N2C(=O)N1CCC(C)CC1	-5	-18	53	7	18	41	22	-3
Cc1cccc(-n2c(/C=C/c3ccc([N+](=O)[O-])o3)nc3ccccc3c2=O)c1	20	-10	72*	0	-5	63*	31*	22
SMILES	LRH-1 inv ag	NCOA2 inhibitor	Gli-Sufu block	NCOA1 inh	SRC3 inh	Gli-Sufu confirm	SufuKO cytotox	Wnt3a counter
COc1ccc(C[C@H]2NC[C@H](O)[C@H]2OC(C)=O)cc1	102*	71*	87*	95*	93*	92*	75*	104*
CC(=O)c1cn(CCCOc2ccccc2)c2ccccc12	8	-2	50	-14	15	19	7	-8
CC12CN3CCN(CC(C3)/C1=N/NC(N)=O)C2	-2	8	-3	-5	15	·	·	·
CCCCCCn1c(=O)c(C(=O)Nc2cnccn2)c(O)c2ccccc21	9	-36	78*	-13	5	79*	-7	30*
COC(=O)[C@@]1(O)c2c(oc3cccc(O)c3c2=O)C=C[C@H]1O	·	-21	·	·	·	·	·	·
CC1C(OC(=O)CCC(=O)NC(C)(C)CO)O[C@H]2OC3(C)CC[C@H]4[C@H](C)CCC1C24OO3 (some centres undefined)	90*	6	85*	55	54	86*	-2	25
Cn1cccc1/C=C1/C(=O)NC(=O)N(Cc2ccccc2)C1=O	9	6	53	-9	-21	45*	38*	26*
c1ccc(CCN2CCC3CCNC3C2)cc1 (centres undefined)	·	-30	·	·	·	·	·	·
Cc1cc(-c2ccccc2)cc(C)[n+]1Cc1ccccc1	26	24	79*	10	23	84*	17	32*
N#Cc1ccc(NC(=S)N2Cc3cc(Br)ccc3-n3nncc3C2)cc1	·	1	·	·	·	·	·	·
CC(C)CC(NC(=O)CCCNC(=O)CCC(=O)OC1O[C@H]2OC3(C)CC[C@H]4[C@H](C)CCC(C1C)C24OO3)C(=O)O (some centres undefined)	84*	23	85*	43	73*	78*	-8	15
COC(=O)C1C(c2ccc(Cl)cc2)CC2CCC1N2C (centres undefined)	·	11	·	·	·	·	·	·
O=C1NC2C(=CC(O)C(O)C2O)c2cc3c(cc21)OCO3 (centres undefined)	97*	75*	71*	94*	91*	70*	3	102*
O=C1NC2C(=CC(O)C(O)C2O)c2cc3c(c(O)c21)OCO3 (centres undefined)	97*	68*	84*	96*	94*	92*	78*	104*
O=C(O)c1cc(S(=O)(=O)N2CC3CC(C2)c2cccc(=O)n2C3)ccc1F (centres undefined)	·	17	·	·	·	·	·	·
O=c1c2ccccc2nc(/C=C/c2ccccc2)n1-c1ccc(O)cc1	21	8	-20	-17	4	·	·	·
CCC12CN3CCN(CC(C3)/C1=N/NC(N)=O)C2	10	-7	61*	2	15	18	-7	15
